Reference: PubChem BioAssay AID1851 (National Center for Advancing Translational Sciences (NCATS), 2009)
The whole screen tested about 16,000 compounds, of which about 5,100 (32%) were called active. Not shown: some 25% with an inconclusive outcome. Calls follow the shape of the dose curve; as a rule, active = well fitted curve in the direction sought with a large enough effect; inconclusive = small, poorly fitted or top-dose-only effect, or effect the other way; inactive = no such curve, though single readings can be large or run the other way. This is one part of the list.

target: Cytochrome P450 3A4 (Homo sapiens) (UniProt P08684); test: Cytochrome panel assay with activity outcomes; conditions: recombinant CYP, pro-luciferin dealkylation, luminescence, p450-cyp3a4; series mostly up to 57.1 µM
Sequence (P08684 whole entry, looked up): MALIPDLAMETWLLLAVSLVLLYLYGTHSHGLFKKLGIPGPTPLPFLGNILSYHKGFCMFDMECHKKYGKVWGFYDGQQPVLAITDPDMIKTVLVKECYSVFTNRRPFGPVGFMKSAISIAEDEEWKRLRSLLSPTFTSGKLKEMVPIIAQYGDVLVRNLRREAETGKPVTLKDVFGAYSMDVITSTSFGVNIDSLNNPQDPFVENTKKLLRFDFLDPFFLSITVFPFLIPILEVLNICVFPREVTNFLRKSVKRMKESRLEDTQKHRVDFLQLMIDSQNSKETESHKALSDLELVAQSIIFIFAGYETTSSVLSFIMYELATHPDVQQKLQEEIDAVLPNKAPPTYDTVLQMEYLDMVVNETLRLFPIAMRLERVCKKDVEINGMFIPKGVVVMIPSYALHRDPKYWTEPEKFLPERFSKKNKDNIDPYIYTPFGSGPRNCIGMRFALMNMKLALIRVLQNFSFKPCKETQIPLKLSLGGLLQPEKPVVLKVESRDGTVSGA
% is scaled to controls: 0 for no effect and ±100 for the full control effect.

SMILES | AC50 | activity, negative = inhibition
c1ncc(-c2ccc3c(c2)OCO3)c(NCCc2cnc[nH]2)n1 | 0.794 µM (active) | 
N#Cc1cccc(-c2nccc(NCc3ccccc3)n2)c1 | 12.6 µM (active) | 
O=C(O)c1ccc2c3c1cccc3c(=O)n1c3ccccc3nc21 | inactive | 
O=C(O)[C@@H](Cc1c[nH]c2ccccc12)C(=O)NO |  | -15.9% [at 11.4 µM] (inactive)
Cc1ccc(SCc2nnc(NC(=O)c3ccccc3)s2)cc1 | inactive | 
COc1ccc(CSc2nnnn2C)cc1[N+](=O)[O-] | inactive | 
CCS(=O)(=O)N1CCC(C(=O)NCCN2CCN(Cc3ccccc3)CC2)CC1 | inactive | 
O=C(NC1CCCCC1)C(c1cccs1)N(C(=O)C(F)(F)F)c1ccccc1 (stereo not given) | 7.08 µM (active) | 
COCCCN=CC1=C(O)CC(C)(C)CC1=O | inactive | 
COc1ccc(/C=N/NC(=O)CCCOc2ccc(Cl)cc2Cl)cc1[N+](=O)[O-] | 14.1 µM (active) | 
Cc1[nH]c(=O)c(C(=O)/C=C/c2ccccc2F)c2c1CCCC2 | 11.2 µM (active) | 
O[C@@H](c1cc([C@@]23C[C@H]4CC[C@@H]2C[C@H](C4)C3)nc2c(Cl)cc(Cl)cc12)[C@@H]1CCCCN1 |  | -22.3% [at 11.4 µM] (inactive)
O=C(O)c1ccc(C(=O)c2ccccc2C(=O)O)cc1C(=O)O |  | -0.636% [at 11.4 µM] (inactive)
CC(C)/C(=N/[N+](C)(C)C)c1ccccc1 |  | -14.9% [at 11.4 µM] (inactive)
O=C(CSc1nnc(-c2ccncc2)n1Cc1ccccc1)Nc1nccs1 |  | -23.1% [at 2.29 µM] (inactive)
Cn1ccnc1SCC(=O)Nc1sccc1C#N | 14.1 µM (active) | 
COC(=O)C/C=C\[C@@H](C)[C@@H](/C=N\O[C@@H](C)CN1CCCCc2nc(C)c(C)cc21)NS(=O)(=O)c1ccc(C)cc1 | 3.98 µM (active) | 
CCCS(=O)(=O)N1CCCC(C(=O)NCc2cccnc2)C1 (stereo not given) |  | -7.24% [at 2.29 µM] (inactive)
Cc1ccc(S(=O)(=O)NCC(=O)N(CC(=O)NCc2ccco2)Cc2cccs2)cc1 | 4.47 µM (active) | 
Cc1ccc2cc3cc(C(=O)N4CCCCC4C)oc3nc2c1 (stereo not given) | 12.6 µM (active) | 
CCS(=O)(=O)c1ccc(O)c(NC(=O)Nc2ccccc2)c1 | inactive | 
CN(C)c1ncc2nc(-c3ccccc3)c(=O)n(CCC#N)c2n1 | inactive | 
O=C1C=C(c2cccs2)CC(c2cccs2)C1n1cnc([N+](=O)[O-])c1 (stereo not given) | inactive | 
NC(N)=NNC(=O)C(=O)O |  | -1.33% [at 11.4 µM] (inactive)
CC(C)NC(=O)N1CC[C@@]2(CCCN(S(C)(=O)=O)C2)C1 | inactive | 
CC(CO)(CO)Nc1ncnc2ccccc12 |  | 4.84% [at 11.4 µM] (inactive)
O=C(c1cnccn1)N1CCC2(CC1)CN(c1ccncc1)C2 | inactive | 

SMILES | AC50 | activity, negative = inhibition
CN(C)S(=O)(=O)Oc1ccsc1C(=O)Nc1ccc(Cl)cc1 | 15.8 µM (active) | 
CC1(C)N=C(N)N=C(N)N1CCCCc1ccccc1 |  | -18.8% [at 11.4 µM] (inactive)
Cc1ccc(/C(O)=C2/C(=O)C(=O)N(CCCn3ccnc3)C2c2ccccn2)cc1 (stereo not given) | inactive | 
Nc1nc(-c2cccc([N+](=O)[O-])c2)cc(-c2cc(-c3cccc([N+](=O)[O-])c3)nc(N)n2)n1 |  | -1.01% [at 11.4 µM] (inactive)
O=C(O)CCCSc1nc2ccccc2s1 |  | -9.94% [at 11.4 µM] (inactive)
COC(=O)[C@H](CCSC)NC(=O)NCc1ccccc1F | 15.8 µM (active) | 
O=C(CO)N/N=C/c1ccccc1F | inactive | 
O=C(NCc1ccccc1)c1onc(CSc2ccc(F)cc2)c1C(=O)NCCCN1CCOCC1 | 2.51 µM (active) | 
CCn1c(=O)c2c(nc3n2CCS3)n(C)c1=O | inactive | 
COC(=O)c1c(C)nc2ccccc2c1C(=O)O | inactive | 
COc1ccc(OC)c(C(=O)CN2C(=O)NC(C)(c3ccccc3)C2=O)c1 (stereo not given) | 10 µM (active) | 
O=S(=O)(c1ccccc1)c1cnn2c(C(F)(F)F)cc(-c3ccccc3)nc12 | inactive | 
COc1ccc(N2C(=O)CCC(C(=O)Nc3ccccn3)C2c2ccc(OC)c(OC)c2)cc1 (stereo not given) | 20 µM (active) | 
C/C(CCC(=O)OC[C@@H]1O[C@H](C#Cc2ccccc2)C=C[C@@H]1Oc1ccc(C)cc1)=N/OC[C@@H](O)[C@H]1O[C@H]2OC(C)(C)O[C@H]2[C@@H]1O | 3.98 µM (active) | 
Cc1ccc(Sc2c([N+](=O)[O-])ncn2C)cc1 |  | 11.7% [at 2.29 µM] (inactive)
O=C1CCC(c2ccc(-n3ccnc3)cc2)=NN1 | 1.58 µM (active) | 
COc1ccc(CNCCC(c2ccc(OC(C)C)cc2)C(C)C)cc1OC (stereo not given) | 1.41 µM (active) | 
O=C(c1cnccn1)N1CCC2(CCCN(C(c3ccccc3)c3ccccc3)C2)CC1 | 1.58 µM (active) | 
Cc1ccc(OC(=O)N2CCOCC2)cc1 | inactive | 
CC(C)OC(=O)C(C#N)c1nc2ccccc2nc1N1CCN(Cc2ccccc2)CC1 (stereo not given) | inactive | 
CC1CCN(C(=O)CN(C)S(=O)(=O)c2cccc3nsnc23)CC1 | 3.55 µM (active) | 
Nc1cc(=O)nc(SCC(=O)Nc2cccc3ccccc23)n1CCc1ccccc1 | 0.126 µM (active) | 
CCC(C)NC(=O)c1c(C)cc(=O)oc1C (stereo not given) | inactive | 
O=C(CCS(=O)(=O)c1cccc2nsnc12)NC1CCCCC1 | 5.01 µM (active) | 
NC(=O)NCc1ccc(Cl)cc1 |  | 4.51% [at 11.4 µM] (inactive)
Cn1c(=O)cc(SCC(=O)NCCN2CCN(c3ccccc3F)CC2)c2cc(Cl)ccc21 | 14.1 µM (active) | 
NC(N)=Nc1ccc(Cl)cc1 | inactive | 

SMILES | AC50 | activity, negative = inhibition
O=C(Nc1cccc(NC(=O)c2ccc(-c3cccc(Br)c3)o2)c1)c1ccco1 | 5.01 µM (active) | 
C[N+]1(C)CCC(OC(=O)C(c2ccccc2)c2ccccc2)CC1 | inactive | 
COc1ccc(NC(=O)C(c2ccc(OC)cc2)N(C)C(=O)CNC(C)=O)cc1 (stereo not given) | inactive | 
O=C(Cn1nnc2ccccc21)N1CCCCC1 | inactive | 
CC1(C)CC(=O)C(CCCN2C(=O)c3ccccc3C2=O)C(=O)C1 | inactive | 
O=C(C[n+]1cccc(NC(=O)c2ccccc2)c1)c1ccc(NC(=O)c2ccccc2)cc1 |  | 9.66% [at 2.29 µM] (inactive)
O=c1c(-c2cc(F)cc(F)c2)nc2cnc(N3CCOCC3)nc2n1C[C@H]1CCCO1 | inactive | 
NCC[C@H](O)C(=O)N[C@H]1C[C@@H](N)[C@@H](O[C@H]2O[C@@H](CN)[C@@H](O)[C@@H](O)[C@@H]2O)[C@@H](O)[C@@H]1O[C@H]1O[C@@H](CO)[C@@H](O)[C@@H](N)[C@@H]1O | inactive | 
CC(C)C(C(=O)NCC1CCCO1)N(Cc1ccco1)C(=O)CNS(=O)(=O)c1ccc(F)cc1 (stereo not given) | 5.01 µM (active) | 
N=C(N)c1ccccc1 | inactive | 
Cc1c(Br)c([N+](=O)[O-])nn1CC(=O)NCc1ccccn1 | inactive | 
O=C(O)c1ccccc1Nc1cccc(OCc2ccc3ccccc3n2)c1 | 1.58 µM (active) | 
CN1CCN(c2ncc3nc(-c4ccc(Cl)cc4)c(=O)n(CCC#N)c3n2)CC1 | inactive | 
Cc1cc(C)cc(-n2nnnc2SCC(=O)Nc2nc(-c3ccc(Cl)cc3)cs2)c1 | 3.98 µM (active) | 
COC(=O)c1ccc(C(=O)OC)c(NC(=S)N2CCN(c3ccccc3)CC2)c1 | 7.94 µM (active) | 
Nc1ccccc1CCCC(=O)O |  | 0.683% [at 11.4 µM] (inactive)
C#CCCCO/N=C1/C[C@@H](O)[C@@H](O)[C@@H]2[C@@H]3C(=O)N([C@@H](C)c4ccccc4)C(=O)[C@H]3CC[C@@H]12 | 3.98 µM (active) | 
O=C(CSc1ccc(Cl)cc1)Nc1cccc(-c2nc3ncccc3o2)c1 | 12.6 µM (active) | 
CCOCCCn1cnc2c([nH]c3cc(OC)ccc32)c1=O | inactive | 
O=C(NCCCN1CCc2ccccc2C1)Nc1ccc(Cl)cc1 | inactive | 
C/C(=N/NS(=O)(=O)c1ccc(C)cc1)c1cccc(NC(=O)c2cccc(Cl)c2)c1 | 1.41 µM (active) | 
Cc1ccc(C)c(C(=N)c2ccccc2Cc2ccccc2)c1 | 3.98 µM (active) | 
COCc1cc(=O)[nH]c2cc(NC(=O)C(F)(F)F)c(C)cc12 |  | -1.96% [at 11.4 µM] (inactive)
N[C@H](C(=O)O)[C@@H]1C[C@@H]1C(=O)O | inactive | 
CSc1nncc(-c2ccc(F)c(F)c2)n1 | inactive | 
O=C1CCCC=C1[C@H](O)c1ccc([N+](=O)[O-])cc1 |  | -12.2% [at 11.4 µM] (inactive)
COCCn1c(=O)c(-c2cc(F)cc(F)c2)nc2cnc(N3CCOCC3)nc21 | inactive | 

SMILES | AC50 | activity, negative = inhibition
c1cncc(-c2ccc3ncnc(NCCN4CCOCC4)c3c2)c1 | 12.6 µM (active) | 
Cc1nc(Oc2ccc(Cl)cc2)c2oc3ccccc3c2n1 |  | 5.99% [at 2.29 µM] (inactive)
O=C(NNC(=O)c1cccnc1)Nc1cccc2ccccc12 |  | 14.6% [at 0.457 µM] (inactive)
CCOC(=O)Nc1ccc(C(=O)Oc2ccccc2)c(O)c1 | inactive | 
C[C@@](N)(C(=O)O)c1ccc(P(=O)(O)O)cc1 | inactive | 
COc1ccc(C(=O)N2CCC3(CCCN(Cc4cc(C(F)(F)F)cc(C(F)(F)F)c4)C3)CC2)cc1 | 10 µM (active) | 
COC(=O)[C@@H]1[C@@H]2C[C@H]3c4[nH]c5ccccc5c4CCN3C[C@@H]2CC[C@@H]1OS(=O)(=O)O |  | 0.48% [at 11.4 µM] (inactive)
COC(=O)c1cnn(C(=O)c2ccccc2Br)c1N | inactive | 
COCCn1c(=O)c(C)nc2cnc(Oc3ccc(OC)cc3)nc21 | 15.8 µM (active) | 
O=C(O)[C@H]1CCCC[C@@H]1c1c2ccc(=O)c(O)c-2oc2c(O)c(O)ccc12 |  | -5.27% [at 11.4 µM] (inactive)
COC(=O)C/C=C\[C@@H](C)[C@@H](/C=N\O[C@@H](C)c1cc(-c2c(C)cc(C)cc2C)no1)NS(=O)(=O)c1ccc(C)cc1 | 3.16 µM (active) | 
CCOc1ccc(N(CCC#N)S(=O)(=O)c2ccc(OC)cc2)cc1 | 11.2 µM (active) | 
CCOC(=O)c1[nH]c(C)c(C)c1C | inactive | 
O=c1[nH]c(=O)n([C@@H]2C[C@H](O)[C@H](CO)O2)cc1C(F)(F)F | inactive | 
O=C1CSC2(CCN(CCCN3c4ccccc4Sc4ccc(Cl)cc43)CC2)N1 |  | -14.4% [at 11.4 µM] (inactive)
COc1ccccc1CN1CCCC2(CCNCC2)C1 | inactive | 
c1ccc2c(c1)ncn2Cc1nnc2sc(-c3ccc4c(c3)OCO4)nn12 | 2.24 µM (active) | 
CN1CCCN(C2C3CC4CC(C3)CC2C4)CC1 (stereo not given) | inactive | 
O=C(CSc1ccccc1)Nc1ccc(N2CCN(c3ccccc3)CC2)c(F)c1 |  | -8.27% [at 11.4 µM] (inactive)
C[N+]1(CCOc2ccc([N+](=O)[O-])cc2)CCOCC1 | inactive | 
CC1(C)Cc2c(ccc3ccccc23)C(=O)N1 | inactive | 
COc1ccc(CNc2ccnc(-c3cccnc3)n2)c(OC)c1 | 0.631 µM (active) | 
Cc1cnc(CNc2ncncc2-c2ccoc2)cn1 | 2 µM (active) | 
O=C(Cc1ccccc1)N/N=C\c1ccc(Br)o1 | inactive | 
